Assay results published in PubChem BioAssay AID1159580 (chemical genetic matrix, 2015).
In all, about 5,500 compounds went through this assay and about 2,000 (36%) were called active. Inconclusive results (about 18%) are left out. No stated cut-off is given here; in the data, active means normalized growth mostly below about 0.91 (no sharp cut-off); inconclusive means no clear call, values can overlap the other calls; inactive means mostly above about 0.92. This is one part of the list.

Experiment: chemical genetic growth profiling, strain panel (AID 1159580);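 further: tested at 20 µM; growth read once vehicle control cultures reached saturation at 30 °C; 1 = growth at the plate median or of vehicle wells; lower values mean less growth of the strain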
Conditions: growth OD
[1] = S. cerevisiae deletion strains, locus YHR030C, strain SLT2, hits give low values

Measured: normalized growth

O=C(O)C1=C(CSc2nnnn2CS(=O)(=O)O)CS[C@@H]2C(NC(=O)[C@H](O)c3ccccc3)C(=O)N12 (stereo partly drawn)
inactive: S. cerevisiae deletion strains, locus YAL021C, strain ccr4, hits give low values 0.955 | S. cerevisiae deletion strains, locus YAL026C, strain drs2, hits give low values 0.965 | S. cerevisiae deletion strains, locus YAL030W, strain snc1, hits give low values 0.993 | S. cerevisiae deletion strains, locus YBL061C, strain skt5, hits give low values 0.989 | S. cerevisiae deletion strains, locus YBR009C, strain hhf1, hits give low values 0.993 | S. cerevisiae deletion strains, locus YBR023C, strain chs3, hits give low values 0.988 | S. cerevisiae deletion strains, locus YBR171W, strain sec66, hits give low values 0.978 | S. cerevisiae deletion strains, locus YBR231C, strain swc5, hits give low values 0.987 | S. cerevisiae deletion strains, locus YBR279W, strain paf1, hits give low values 0.99 | S. cerevisiae deletion strains, locus YCL011C, strain gbp2, hits give low values 0.963 | S. cerevisiae deletion strains, locus YCL016C, strain dcc1, hits give low values 0.987 | S. cerevisiae deletion strains, locus YCL061C, strain MRC1, hits give low values 0.971 | S. cerevisiae deletion strains, locus YCL069W, strain vba3, hits give low values 0.978 | S. cerevisiae deletion strains, locus YCR088W, strain abp1, hits give low values 0.968 | S. cerevisiae deletion strains, locus YDL005C, strain med2, hits give low values 0.98 | S. cerevisiae deletion strains, locus YDL040C, strain nat1, hits give low values 0.989 | S. cerevisiae deletion strains, locus YDR001C, strain nth1, hits give low values 0.978 | S. cerevisiae deletion strains, locus YDR069C, strain doa4, hits give low values 0.982 | S. cerevisiae deletion strains, locus YDR137W, strain rgp1, hits give low values 0.928 | S. cerevisiae deletion strains, locus YDR159W, strain sac3, hits give low values 0.966 | S. cerevisiae deletion strains, locus YDR195W, strain ref2 0.971 | S. cerevisiae deletion strains, locus YDR297W, strain sur2, hits give low values 0.985 | S. cerevisiae deletion strains, locus YDR334W, strain swr1, hits give low values 0.95 | S. cerevisiae deletion strains, locus YDR335W, strain msn5, hits give low values 0.963 | S. cerevisiae deletion strains, locus YDR392W, strain spt3, hits give low values 0.956 | S. cerevisiae deletion strains, locus YEL003W, strain gim4, hits give low values 0.969 | S. cerevisiae deletion strains, locus YEL037C, strain rad23, hits give low values 0.963 | S. cerevisiae deletion strains, locus YEL061C, strain CIN8 (second series), hits give low values 0.972 | S. cerevisiae deletion strains, locus YER015W, strain faa2, hits give low values 0.986 | S. cerevisiae deletion strains, locus YER016W, strain bim1, hits give low values 0.978 | S. cerevisiae deletion strains, locus YER111C, strain swi4, hits give low values 0.981 | S. cerevisiae deletion strains, locus YER155C, strain BEM2 (second series), hits give low values 0.989 | S. cerevisiae deletion strains, locus YFR010W, strain ubp6, hits give low values 0.964 | S. cerevisiae deletion strains, locus YGL167C, strain pmr1, hits give low values 0.987 | S. cerevisiae deletion strains, locus YGL173C, strain kem1, hits give low values 0.983 | S. cerevisiae deletion strains, locus YGL227W, strain vid30, hits give low values 0.994 | S. cerevisiae deletion strains, locus YGL240W, strain doc1, hits give low values 1.01 | S. cerevisiae deletion strains, locus YGL253W, strain hxk2, hits give low values 0.991 | S. cerevisiae deletion strains, locus YHR013C, strain ard1, hits give low values 0.963 | S. cerevisiae deletion strains, locus YHR027C, strain rpn1, hits give low values 0.975 | [1] 1 | S. cerevisiae deletion strains, locus YHR079C, strain IRE1, hits give low values 1.03 | S. cerevisiae deletion strains, locus YHR142W, strain chs7, hits give low values 0.948 | S. cerevisiae deletion strains, locus YJL092W, strain hpr5, hits give low values 0.97 | S. cerevisiae deletion strains, locus YJL095W, strain BCK1 (second series), hits give low values 0.994 | S. cerevisiae deletion strains, locus YJL095W, strain BCK1, hits give low values 1.01 | S. cerevisiae deletion strains, locus YJL115W, strain asf1, hits give low values 0.968 | S. cerevisiae deletion strains, locus YJL129C, strain trk1, hits give low values 0.961 | S. cerevisiae deletion strains, locus YJL154C, strain vps35, hits give low values 0.989 | S. cerevisiae deletion strains, locus YJL164C, strain tpk1, hits give low values 0.982 | S. cerevisiae deletion strains, locus YJL166W, strain qcr8, hits give low values 0.99 | S. cerevisiae deletion strains, locus YJL187C, strain SWE1, hits give low values 0.991 | S. cerevisiae deletion strains, locus YJR066W, strain TOR1, hits give low values 0.945 | S. cerevisiae deletion strains, locus YKL160W, strain elf1, hits give low values 0.974 | S. cerevisiae deletion strains, locus YKR026C, strain gcn3, hits give low values 0.972 | S. cerevisiae deletion strains, locus YKR091W, strain srl3, hits give low values 0.989 | S. cerevisiae deletion strains, locus YLL001W, strain dnm1, hits give low values 0.965 | S. cerevisiae deletion strains, locus YLL026W, hits give low values 0.991 | S. cerevisiae deletion strains, locus YLL041C, strain sdh2, hits give low values 0.982 | S. cerevisiae deletion strains, locus YLR027C, strain aat2, hits give low values 0.984 | S. cerevisiae deletion strains, locus YLR113W, strain HOG1, hits give low values 1.04 | S. cerevisiae deletion strains, locus YLR221C, strain rsa3, hits give low values 0.975 | S. cerevisiae deletion strains, locus YLR258W, strain gsy2, hits give low values 0.995 | S. cerevisiae deletion strains, locus YLR262C, strain YPT6 (second series), hits give low values 0.98 | S. cerevisiae deletion strains, locus YLR320W, strain mms22, hits give low values 0.995 | S. cerevisiae deletion strains, locus YLR342W, strain FKS1, hits give low values 0.982 | S. cerevisiae deletion strains, locus YLR357W, strain rsc2, hits give low values 1 | S. cerevisiae deletion strains, locus YLR370C, strain arc18, hits give low values 0.971 | S. cerevisiae deletion strains, locus YLR384C, strain iki3, hits give low values 0.987 | S. cerevisiae deletion strains, locus YML120C, strain ndi1, hits give low values 0.958 | S. cerevisiae deletion strains, locus YMR058W, strain fet3, hits give low values 0.97 | S. cerevisiae deletion strains, locus YMR125W, strain sto1, hits give low values 0.993 | S. cerevisiae deletion strains, locus YMR129W, hits give low values 0.975 | S. cerevisiae deletion strains, locus YMR205C, strain PFK2, hits give low values 1.01 | S. cerevisiae deletion strains, locus YMR231W, strain pep5, hits give low values 0.984 | S. cerevisiae deletion strains, locus YNL071W, strain lat1, hits give low values 0.992 | S. cerevisiae deletion strains, locus YNL183C, strain NPR1, hits give low values 0.952 | S. cerevisiae deletion strains, locus YNL209W, strain ssb2, hits give low values 0.982 | S. cerevisiae deletion strains, locus YNL248C, strain rpa49, hits give low values 0.947 | S. cerevisiae deletion strains, locus YNL322C, strain KRE1 (second series), hits give low values 0.977 | S. cerevisiae deletion strains, locus YNR049C, strain mso1, hits give low values 0.983 | S. cerevisiae deletion strains, locus YOR001W, strain rrp6, hits give low values 0.942 | S. cerevisiae deletion strains, locus YOR070C, strain gyp1, hits give low values 0.993 | S. cerevisiae deletion strains, locus YOR080W, strain dia2, hits give low values 0.981 | S. cerevisiae deletion strains, locus YOR083W, strain WHI5, hits give low values 0.972 | S. cerevisiae deletion strains, locus YOR106W, strain vam3, hits give low values 0.971 | S. cerevisiae deletion strains, locus YOR231W, strain MKK1, hits give low values 1.01 | S. cerevisiae deletion strains, locus YOR265W, strain rbl2, hits give low values 0.991 | S. cerevisiae deletion strains, locus YOR270C, strain vph1, hits give low values 0.964 | S. cerevisiae deletion strains, locus YOR290C, strain snf2, hits give low values 0.979 | S. cerevisiae deletion strains, locus YPL051W, strain arl3, hits give low values 0.998 | S. cerevisiae deletion strains, locus YPL078C, strain atp4, hits give low values 0.966 | S. cerevisiae deletion strains, locus YPL106C, strain sse1, hits give low values 0.961 | S. cerevisiae deletion strains, locus YPL240C, strain hsp82, hits give low values 0.971 | S. cerevisiae deletion strains, locus YPL256C, strain CLN2, hits give low values 1.04

Cc1c(C)c(C)c(S(=O)(=O)Nc2ccccc2N)c(C)c1C
inactive: S. cerevisiae deletion strains, locus YAL013W, strain DEP1, hits give low values 1.01 | S. cerevisiae deletion strains, locus YBR229C, strain ROT2, hits give low values 0.993 | S. cerevisiae deletion strains, locus YDL101C, strain DUN1, hits give low values 1.04 | S. cerevisiae deletion strains, locus YDR150W, strain NUM1, hits give low values 1.02 | S. cerevisiae deletion strains, locus YEL061C, strain CIN8, hits give low values 0.959 | S. cerevisiae deletion strains, locus YGR078C, strain PAC10, hits give low values 1.01 | [1] 1.01 | S. cerevisiae deletion strains, locus YHR087W, strain rtc3, hits give low values 0.989 | S. cerevisiae deletion strains, locus YJR043C, strain POL32, hits give low values 1.03 | S. cerevisiae deletion strains, locus YJR075W, strain HOC1, hits give low values 1.01 | S. cerevisiae deletion strains, locus YKL190W, strain CNB1, hits give low values 0.994 | S. cerevisiae deletion strains, locus YLR039C, strain RIC1, hits give low values 0.988 | S. cerevisiae deletion strains, locus YLR058C, strain SHM2 (second series), hits give low values 0.975 | S. cerevisiae deletion strains, locus YLR085C, strain ARP6, hits give low values 0.988 | S. cerevisiae deletion strains, locus YLR262C, strain YPT6, hits give low values 0.981 | S. cerevisiae deletion strains, locus YML094W, strain GIM5, hits give low values 1 | S. cerevisiae deletion strains, locus YMR219W, strain ESC1, hits give low values 0.999 | S. cerevisiae deletion strains, locus YMR263W, strain SAP30, hits give low values 1.01 | S. cerevisiae deletion strains, locus YNL128W, strain TEP1, hits give low values 0.978 | S. cerevisiae deletion strains, locus YNL153C, strain GIM3, hits give low values 1.04 | S. cerevisiae deletion strains, locus YNL298W, strain CLA4 (second series), hits give low values 0.982 | S. cerevisiae deletion strains, locus YNL322C, strain KRE1, hits give low values 0.996 | S. cerevisiae deletion strains, locus YNR030W, strain Alg12, hits give low values 0.966 | S. cerevisiae deletion strains, locus YOL006C, strain TOP1, hits give low values 1.02 | S. cerevisiae deletion strains, locus YPL055C, strain LGE1, hits give low values 0.991 | S. cerevisiae deletion strains, locus YPL241C, strain CIN2, hits give low values 0.974 | S. cerevisiae deletion strains, locus YPR135W, strain CTF4, hits give low values 1.06 | S. cerevisiae strains, strain wild type, hits give low values 0.975
